Laboratory results published in the supplement of paper PMC10981050.
Where “and” joins values, the source holds several entries; their conditions need not be identical. Identical values can stand only once. Counter-ions that a name gives are not always drawn.

Legend:
Test in all cases: cell viability relative to vehicle control; higher = less cytotoxic
Conditions in all cases: 10 µM
[1] = test system: K562
Outline: (§1)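 CRISPR-edited mutant clones and isogenic wild-type clones from four leukaemia lines were screened against Selleck bioactive, kinase and epigenetic probe libraries, with identity-inconsistent compounds excluded. Each compound was acoustically dispensed at a single 10 µM dose into 384-well plates holding 2000 cells in 50 µL medium per well. After 48 h the supernatant was removed and CellTiter-Glo luminescence was read. Viability was expressed as percent of the on-plate vehicle control and analysed in Genedata Screener.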

[2] = test system: MARIMO
Outline: as §1

[3] = test system: MOLM14
Outline: as §1

[4] = test system: OCI-AML2
Outline: as §1

Compound	cell viability ([1]; SRSF2 genotype: SRSF2 P95H/wt)	cell viability ([1]; SRSF2 genotype: SRSF2 wt/wt)	cell viability ([2]; SRSF2 genotype: SRSF2 P95H/wt)	cell viability ([2]; SRSF2 genotype: SRSF2 wt/wt)	cell viability ([3]; SRSF2 genotype: SRSF2 P95H/wt)	cell viability ([3]; SRSF2 genotype: SRSF2 wt/wt)	cell viability ([4]; SRSF2 genotype: P95H/wt)	cell viability ([4]; SRSF2 genotype: wt/wt)
C/C=C(/C)C(=O)O[C@@H]1[C@H](OC(C)=O)c2c(ccc3ccc(=O)oc23)OC1(C)C [Praeruptorin A]	96.7% and 95.2%	100%	89.8%	101%	89%	94.8%	97.4%	104%
CCN(CC)Cc1ccc2cc(COC(=O)Nc3ccc(C(=O)NO)cc3)ccc2c1 [ITF2357 (Givinostat)]	1.36% and 7.22%	1.85%	4.74%	9.63%	0.81%	0.55%	1.72%	3.52%
CCOc1cn(-c2ccc(F)cc2C)nc1C(=O)Nc1ccc(Oc2ccnc3cc(OC)c(OC)cc23)c(F)c1	23.1% and 45.6%	25.2%	89.3%	90.4%	24.9%	19.6%	48.1%	52.9%
O=c1[nH]cc(F)c(=O)[nH]1 [Adrucil (Fluorouracil)]	92.3% and 90%	74.5%	68.5%	67.4%	37.5%	26.1%	49.1%	55.1%
N#Cc1c(Oc2ccc(F)c(NC(=O)Cc3cccc(C(F)(F)F)c3)c2)ccc2nc(NC(=O)C3CC3)sc12	12.9% and 18.9%	19%	40.9%	36.8%	36.6%	25.9%	31.6%	36.8%
CC[C@@H]1/C=C(\C)C[C@H](C)C[C@H](OC)[C@H]2O[C@@](O)(C(=O)C(=O)N3CCCC[C@H]3C(=O)O[C@H](/C(C)=C/[C@@H]3CC[C@H](Cl)[C@H](OC)C3)[C@H](C)[C@@H](O)CC1=O)[C@H](C)C[C@@H]2OC [Pimecrolimus]	66% and 70.4%	64.5%	80.5%	70.7%	65.7%	67.3%	58.1%	57.8%
C=C1C(=O)[C@]23[C@H](O)[C@H]1CC[C@H]2[C@@]12CO[C@]3(O)[C@@H](O)[C@@H]1C(C)(C)CC[C@@H]2O [Oridonin (Isodonol)]	26.2% and 29.8%	24.2%	37.5%	30.1%	9.97%	3.32%	17.9%	13.2%
COc1cc(-c2ncn(/C=C\C(=O)OC(C)C)n2)cc(C(F)(F)F)c1	5.77% and 12.8%	10.7%	19.1%	20.6%	2.46%	0.92%	4.82%	9.13%
COc1cc2c(Oc3ccc(NC(=O)C4(C(=O)Nc5ccc(F)cc5)CC4)cc3F)ccnc2cc1OCCCN1CCOCC1	0.8% and 0.64%	0.55%	17.8%	12.1%	0.21%	0.34%	0.22%	1.03%
CC[C@@H](C)Nc1cc(C(=O)N[C@H]2C[C@H]3CC[C@@H](C2)N3c2ccc(C(=O)C3CC3)cn2)c(C)cc1C(N)=O	19.1% and 26.9%	23%	32.8%	28.5%	2%	2.43%	14.2%	21%
CCCCNc1ccc(C(=O)OCCN(C)C)cc1 [Tetracaine hydrochloride (Pontocaine)]	99.3% and 87.2%	90.7%	93.4%	105%	92.2%	96.2%	94%	98.4%
CCOC(=O)CCC(=O)O[C@H]1[C@H](O[C@@H]2[C@@H](C)[C@H](O[C@H]3C[C@@](C)(OC)[C@@H](O)[C@H](C)O3)[C@@H](C)C(=O)O[C@H](CC)[C@@](C)(O)[C@H](O)[C@@H](C)C(=O)[C@H](C)C[C@@]2(C)O)O[C@H](C)C[C@@H]1N(C)C [Erythromycin Ethylsuccinate]	95.1% and 103%	108%	102%	101%	106%	102%	117%	98.3%
O=C(O)CCCC[C@@H]1CCSS1 (racemic) [Thioctic acid]	94.1% and 87.7%	88.3%	93.1%	99.4%	92.8%	94.1%	97.1%	98.9%
CCOC(=O)c1ncn2c1CN(C)C(=O)c1cc(F)ccc1-2 [Flumazenil]	107% and 101%	108%	95.9%	107%	106%	101%	94%	103%
Cc1cc(S(=O)(=O)O)c2c(C)ccc(C(C)C)cc1-2 [Sodium gualenate]	103%	103%	100%	108%	99%	104%	95.2%	106%
NC1(c2ccc(-c3nc4ccn5c(=O)[nH]nc5c4cc3-c3ccccc3)cc2)CCC1 [MK-2206 dihydrochloride]	38.7% and 32.2%	48.4%	51.4%	53.3%	14.7%	22.9%	5.42%	27.8%
CC(C)COc1ccc(CNC(=O)N(Cc2ccc(F)cc2)C2CCN(C)CC2)cc1 [Pimavanserin]	0.6% and 0.64%	0.75%	2.06%	4.09%	0.25%	0.22%	0.22%	1.2%
COc1cc(C=CC=O)ccc1O [Ferulaldehyde]	102% and 97.5%	98.5%	97%	103%	89.6%	97.7%	95.6%	111%
CC1=C(CC[C@@H](C)CO[C@@H]2O[C@H](CO)[C@@H](O)[C@H](O)[C@H]2O)O[C@H]2C[C@H]3[C@@H]4CC=C5C[C@@H](O[C@@H]6O[C@H](CO)[C@@H](O[C@@H]7O[C@@H](C)[C@H](O)[C@@H](O)[C@H]7O)[C@H](O)[C@H]6O[C@@H]6O[C@@H](C)[C@H](O)[C@@H](O)[C@H]6O)CC[C@]5(C)[C@H]4CC[C@]3(C)[C@@H]12 [Pseudoprotodioscin]	107% and 104%	110%	99.3%	104%	96.2%	101%	110%	105%
CC(=O)NC(CC(C)C)C(=O)O (stereo not given) [Acetylleucine]	91.4% and 98.5%	97%	103%	93.4%	101%	94.8%	92.2%	95.4%

Compound	cell viability ([1]; SRSF2 genotype: SRSF2 P95H/wt)	cell viability ([1]; SRSF2 genotype: SRSF2 wt/wt)	cell viability ([2]; SRSF2 genotype: SRSF2 P95H/wt)	cell viability ([2]; SRSF2 genotype: SRSF2 wt/wt)	cell viability ([3]; SRSF2 genotype: SRSF2 P95H/wt)	cell viability ([3]; SRSF2 genotype: SRSF2 wt/wt)	cell viability ([4]; SRSF2 genotype: P95H/wt)	cell viability ([4]; SRSF2 genotype: wt/wt)
CC(C)(C)c1nc(-c2ccc(NC(=O)Nc3cccc(C(F)(F)F)c3)c3ccccc23)c2c(N)nccn12 [kira6]	10.9% and 7.91%	12.4%	28.8%	28.4%	1.58%	3.37%	8.47%	16.5%
C[C@@H]1C(=O)O[C@H]2C[C@@]34[C@H]5C[C@@H](C(C)(C)C)[C@]36[C@@H](OC(=O)[C@@H]6O)O[C@@]4(C(=O)O5)[C@]21O [Ginkgolide A]	105% and 100%	97.8%	101%	106%	105%	103%	106%	95.5%
CC1(C)[C@@H](O[C@H]2O[C@H](C(=O)O)[C@@H](O)[C@H](O)[C@H]2O[C@@H]2O[C@H](C(=O)O)[C@@H](O)[C@H](O)[C@H]2O)CC[C@]2(C)[C@H]3C(=O)C=C4[C@@H]5C[C@@](C)(C(=O)O)CC[C@]5(C)CC[C@@]4(C)[C@]3(C)CC[C@@H]12 [Dipotassium glycyrrhizinate]	105% and 104%	102%	103%	112%	103%	103%	101%	105%
CCOc1cc(C=O)ccc1OC(C)=O [Ethyl vanillin acetate]	103% and 99.2%	102%	105%	108%	96.4%	98.5%	98%	108%
CCCNC(C)C(=O)Nc1ccccc1C (stereo not given) [Prilocaine]	87.8% and 85.9%	86.8%	79.4%	90.5%	93.3%	85.6%	89.1%	90.7%
CNCCCC12CCC(c3ccccc31)c1ccccc12 [Maprotiline hydrochloride]	76.7% and 74.8%	71.2%	65.2%	71.2%	64.4%	83.2%	51.1%	56.8%
CC1(C)C2CCC1(C)C(O)C2 (single isomer, unassigned; (+)) [(+)-Borneol]	96.5% and 99.3%	105%	100%	106%	101%	103%	101%	98%
O=C(Nc1cccc2c(=O)cc(-c3nnn[nH]3)oc12)c1ccc(OCCCCc2ccccc2)cc1 [Pranlukast]	103%	104%	106%	114%	101%	104%	105%	113%
O=C(O)c1cccnc1Nc1cccc(C(F)(F)F)c1 [Niflumic acid]	97.2% and 100%	94.6%	94.1%	97.8%	93.8%	98.5%	101%	104%
O=C1CN2Cc3c(ccc(Cl)c3Cl)N=C2N1 [Anagrelide hydrochloride]	94.6% and 89.8%	108%	84.1%	96.4%	83.4%	93.4%	101%	110%
CC(C)=CCC[C@@](C)(O)[C@H]1CC[C@@]2(C)[C@@H]1[C@H](O)C[C@@H]1[C@@]3(C)CC[C@H](O)C(C)(C)C3CC[C@]12C (stereo partly drawn) [(20R)-Protopanaxdiol]	109% and 101%	96%	103%	105%	106%	102%	103%	101%
Cn1cnc2c(F)c(Nc3ccc(Br)cc3Cl)c(C(=O)NOCCO)cc21 [AZD6244 (Selumetinib)]	79% and 92.2%	75.3%	37.5%	36.3%	44.6%	31.3%	39.6%	43.6%
CCCCCCCN(CC)CCCC(O)c1ccc(NS(C)(=O)=O)cc1 (stereo not given) [Ibutilide fumarate]	87.6% and 106%	93.2%	91.6%	107%	97.9%	103%	97.9%	96.4%
C=C(C)C1CCC2(C)CCC(=O)C(C)=C2C1 (stereo not given)	111% and 105%	112%	106%	100%	112%	110%	102%	101%
CC1=CCC2CC1C2(C)C (stereo not given)	99.8% and 101%	99.4%	95.5%	94.5%	98.5%	99.8%	97%	102%
CC1OC(OC2CCC3(C)C(CCC4(C)C3C=CC3=C5CC(C)(C)CCC5(CO)C(O)CC34C)C2(C)CO)C(O)C(OC2OC(CO)C(O)C(O)C2O)C1O (stereo not given) [Saikosaponin B2]	93.5% and 88.7%	86.8%	91.5%	106%	96.3%	95.1%	93.9%	100%
Nc1ncccc1-c1nc2ccc(-c3ccccc3)nc2n1-c1ccc(C2(N)CCC2)cc1 [Miransertib (ARQ 092)HCl]	35.5% and 48%	30.4%	75.3%	72.4%	39.3%	48.1%	33%	49.2%
COc1cccc(-c2c(C)n(Cc3c(F)cccc3C(F)(F)F)c(=O)n(C[C@H](NCCCC(=O)O)c3ccccc3)c2=O)c1F [Elagolix Sodium]	97% and 93%	96.3%	104%	115%	99%	101%	110%	104%
CCOc1cc([C@@H](CS(C)(=O)=O)N2C(=O)c3cccc(NC(C)=O)c3C2=O)ccc1OC	102% and 98.7%	94.5%	99.5%	92.5%	98%	94.9%	90.1%	94.7%
COc1cc(CCc2cc(NC(=O)c3ccc(N4CC(C)NC(C)C4)cc3)n[nH]2)cc(OC)c1 (stereo not given)	68.8% and 79.7%	59.6%	46%	42.1%	14.4%	21.5%	8.06%	17.9%
